We go through 62 compounds from PubChem BioAssay AID485314 (National Center for Advancing Translational Sciences (NCATS), 2010).

Several values for one entry are separate records, joined by “and”; a condition that tells them apart may be missing. Equal entries are not always repeated. In all, about 340,000 compounds went through this assay and about 4,500 (1.3%) were called active. A call without a number means that no potency is given here. Roughly 5% stayed inconclusive and do not appear here. The sample holds actives, similar compounds and a random draw of the others, so the mix is not that of the screen. Calls come from the whole dose curve; as a rule, active = well fitted inhibition curve with a large enough effect; inconclusive = small, poorly fitted or top-dose-only effect, or another doubt; inactive = no such curve, though single readings can be large or run the other way.
Potency is the fitted concentration of half-maximal effect.

The target of this test is DNA polymerase beta (Homo sapiens) (UniProt P06746). Kind of test: qHTS Assay for Inhibitors of DNA Polymerase Beta. The following applies: Pol beta primer extension/strand displacement, fluorescence kinetic; series mostly up to 114 µM. In short, it runs like this:
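Curves were derived by four-parameter Hill fits of normalized qHTS data. The kinetic fluorescent primer-extension read was taken at 0 and 10 min after 50 nM substrate, following a 15 min room-temperature preincubation of 10 nM enzyme with compounds.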
(In general: Quantitative high-throughput screening tests each substance at several concentrations.)
For the compound `CC(=O)c1ccc(N2CCN(C3C(=O)c4ccccc4N3C(C)=O)CC2)cc1` (configuration not stated), the Potency result is “inactive”. Take `CCc1ccc(NC(=O)C2CCCN2S(=O)(=O)c2ccc3nc(-c4ccccc4)[nH]c3c2)cc1` (configuration not stated): the Potency was 12.6 µM (active).

With `COc1ccc(-c2nc3sc(CCNC(=O)C(C)(C)C)c(C)n3n2)cc1`, the Potency result is “inactive”. Under `CCOC(=O)c1ccc(N2C(=O)c3n[nH]c(C)c3C2c2ccc(O)c(OC)c2)cc1` (configuration not stated) stands “inactive”. For `Fc1ccc(Nc2nc(SCc3ccccc3Cl)nc3ccccc23)cc1`, the Potency entry is “inactive”. For the compound `COc1ccccc1N1CC(C(=O)Nc2nnc(SCC(=O)NC(C)C)s2)CC1=O` (configuration not stated), the Potency result is “inactive”.

For the compound `COc1ccccc1N1CC(C(=O)Nc2nnc(SCC(=O)NCC3CCCO3)s2)CC1=O` (configuration not stated), the Potency result is “inactive”. For `COc1ccc(-c2nn(-c3ccccc3)cc2/C=C2/SC(=S)N(CCCC(=O)O)C2=O)c(C)c1`, the Potency result is “inactive”. Under `CCOC(=O)c1cc(Sc2ccccc2N)cc(C(=O)OCC)n1` stands 25.1 µM (active). On to `COc1ccc(Cl)cc1NC(=O)CCS(=O)(=O)c1ccc(Br)cc1`, for which the Potency was 3.16 µM (active). Then `O=C(CCCCCN1C(=O)c2cccc3cccc(c23)C1=O)NCc1ccco1`, with “inactive”; and `COc1cc(CNCCSc2nnnn2C)ccc1OCc1ccc(Cl)cc1Cl`, with “inactive”; and `Cc1ccc(-c2ccc(CCC(=O)O)n2-c2ccc(C(N)=O)cc2)cc1`, with “inactive”. For `C/C(=N\NS(=O)(=O)c1ccc(Br)cc1)c1cccs1`, the Potency entry was “inactive”. As for `COc1cc(C(=O)N2CCN(c3ccc(Nc4ccc(C)cc4)nn3)CC2)cc(OC)c1OC`, the Potency result was “inactive”. Under `CC(/C=N/NC(=O)c1cc(-c2ccc3ccccc3c2)n[nH]1)=C\c1ccco1` stands 12.6 µM (active); under `CC(=O)NC1C(Oc2ccc(C=O)cc2)OC(COC(C)=O)C(OC(C)=O)C1OC(C)=O` (configuration not stated), 39.8 µM (active). Consider `Cc1ccc(-c2nn(-c3ccccc3)cc2/C=C2\SC(=S)N(CCCCCC(=O)O)C2=O)o1`, for which the Potency was 50.1 µM (active). As to `CC(=O)Nc1ccc(S(=O)(=O)N2CCN(c3ccccc3)CC2)cc1`, the Potency result is “inactive”. `COc1ccc(/C=C2\SC(=S)N(CCC(=O)Nc3cccc(C(=O)O)c3)C2=O)cc1OC`: the Potency was 70.8 µM (active). Then `Cc1cc(/C=C2/SC(=O)N(CC(=O)N3CCCC3)C2=O)c(C)n1C`, with “inactive”; and `O=C(CSc1nc2ccccc2nc1Cc1ccccc1)N1CCCCC1`, with “inactive”; and `COc1ccccc1N1CCN(CC(=O)NC(=O)NCc2ccco2)CC1`, with “inactive”. Take `O=C(CSc1ncc(CO)n1Cc1ccc(Cl)cc1)NCc1ccc(F)cc1`: the Potency entry is “inactive”.

`Cc1cc(/C=C2\SC(=Nc3ccc(N4CCOCC4)cc3)N(C)C2=O)c(C)n1-c1cccnc1`: the Potency entry is “inactive”. Under `CCN(Cc1ccccc1)S(=O)(=O)c1ccc2c(c1)CCCN2C(C)=O` stands “inactive”. Under `CC(=O)OC1=C(C(C)=O)N(Cc2ccccc2)S(=O)(=O)c2ccccc21` stands “inactive”. With `COc1ccc(/C=C/c2nc(C#N)c(NCc3ccc(F)cc3)o2)cc1OC`, the Potency entry was “inactive”.

In the case of `Cc1ccc(OCC(=O)NCCCNC(=O)c2ccco2)cc1C`, the Potency entry is “inactive”. On to `CN1c2ccc(Cl)cc2-c2nc(SCC(=O)Nc3cc(F)ccc3F)ncc2S1(=O)=O`, for which the Potency entry is “inactive”. Then `CCc1nnc(SCC(=O)Nc2cc(OC)ccc2OC)nc1CC`, with “inactive”; and `O=C(COC(=O)c1cc(S(=O)(=O)N2CCCCC2)ccc1Cl)NCc1ccco1`, with “inactive”. For the compound `CCOC(=O)C1=C(CC)Nc2ccccc2N=C1N`, the Potency entry was “inactive”. Under `CC(C)c1ccc(Cn2c(COc3ccccc3)nc3ccccc32)cc1` stands “inactive”. Then `Cc1nc2ccc(C(=O)N/N=C/c3ccc(O)cc3)cc2[nH]1`, with 17.8 µM (active); and `Cc1ccc(NC(=O)c2nc(S(=O)(=O)Cc3cccc(C)c3)ncc2Cl)cc1`, with “inactive”. Then `C=CCOc1ccc(/C=C2\SC(=S)N(CCC(=O)O)C2=O)cc1`, with “inactive”. `COc1cc(CNC(=O)c2cc3n(n2)CCCN(Cc2cccc(F)c2)C3=O)cc(OC)c1OC`: the Potency result is “inactive”. Then `CC(C)Cn1c(=O)c2ccccc2n2c(-c3cccc(Cl)c3)nnc12`, with “inactive”; and `COc1cc([C@H](Cc2ccccc2)NC(C)=O)oc(=O)c1`, with 17.8 µM (active).

Consider `Cc1nn2c(=O)cc(COC(=O)c3ccccc3NC(=O)COc3ccccc3C)nc2s1`, for which the Potency entry is “inactive”. Then `COc1ccc(/C=N/NC(=O)c2ccc3c(c2)OCCO3)c(OC)c1`, with “inactive”; and `CCn1cc(C(=O)N2CCN(c3cc(C)ccc3C)CC2)c(=O)c2cc(S(=O)(=O)N(C)C3CCCCC3)ccc21`, with “inactive”.

For the compound `CC1(C)N=C(SCc2ccccc2Cl)c2ccccc2N1`, the Potency entry was “inactive”. Under `CCN(CC)S(=O)(=O)c1nnc(NC(=O)COc2ccccc2Cl)s1` stands “inactive”; under `CC(C)c1ccc2c(c1)c(SC(C)(C)C)c(CC(C)(C)C(=O)O)n2Cc1ccc(Cl)cc1`, 50.1 µM (active) and 31.6 µM (active); under `Cc1cc(C)c2oc(C(=O)Nc3ccc(S(=O)(=O)N(C)c4ccccc4)cc3)cc(=O)c2c1`, “inactive”.

On to `CCc1nnc(NC(=O)C2CCCN2S(=O)(=O)c2ccccc2)s1` (configuration not stated), for which the Potency entry was “inactive”. On to `COc1ccc(N2CCN(C(=O)COc3ccc4c(C)cc(=O)oc4c3)CC2)cc1`, for which the Potency result is “inactive”. Under `CC(C)C(=O)Nc1nc2c(s1)CC(C(C)(C)C)CC2` (configuration not stated) stands “inactive”; under `CC(C)(C)c1ccc(C(=O)N2CCC(c3nc(-c4ccc(S(=O)(=O)N5CCCC5)cc4)no3)CC2)cc1`, “inactive”. On to `CN1C(=O)/C(=C/c2ccco2)SC1=Nc1cccc(C(=O)O)c1`, for which the Potency was 17.8 µM (active). Under `Cn1c2ccccc2c(=O)c2c(=O)n(Cc3ccco3)c(COc3ccccc3)nc21` stands “inactive”; under `CCOC(=O)C1CCN(C(c2ccc(F)cc2)c2sc3nc(-c4ccco4)nn3c2O)CC1` (configuration not stated), “inactive”; under `O=C(NCc1ccccc1)c1ccc2c(c1)nc1n2CCCCC1`, “inactive”. `O=C(NCc1ccccc1Cl)C1=Cc2cc(Br)ccc2OC1`: the Potency entry was “inactive”.

For the compound `CCC(=O)Nc1cccc(C(=O)OCc2cc(=O)n3nc(CC)sc3n2)c1`, the Potency result was “inactive”.

As for `COc1cccc(CNS(=O)(=O)c2ccc3c(c2)CC(C)N3C(=O)C2CCC2)c1` (configuration not stated), the Potency entry was “inactive”. Take `CCc1ccccc1NS(=O)(=O)c1ccc2nc(-c3ccccc3)[nH]c2c1`: the Potency result is “inactive”. Under `COc1cccc(C(=O)NC2=NC(c3ccc(N(C)C)cc3)CC(=O)N2)c1` (configuration not stated) stands “inactive”; under `COc1ccc2c(c1)Cc1sc(NC(=O)c3ccccc3Br)nc1-2`, “inactive”. Then `CCCN(CCC)C(=O)C1CCCN(c2ncnc3c2nc2n3CCCCC2)C1` (configuration not stated), with “inactive”.
